Measured values: PubChem BioAssay AID720712 (NMMLSC, 2013)
The source made the active and inactive calls.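 How the source made its calls: active means EC50 at most 10 µM with response changing by at least 30 points across doses, from an acceptable curve fit; inactive means the rest.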

Target: Cell division control protein 42 homolog (Homo sapiens) (UniProt P60953)
Test: Cdc42 wildtype GTP-binding inhibitors, late-stage follow-up, mechanism study for Ras-family GTPase inhibitor project, biochemical, compound preincubation comparison, flow cytometry beads, Bodipy-FL-GTP (AID 720712)
Details: GST-Cdc42 beads, EDTA, protocol A; series mostly up to 100 µM

Sequence of Cell division control protein 42 homolog (Homo sapiens) (P60953 whole entry, looked up): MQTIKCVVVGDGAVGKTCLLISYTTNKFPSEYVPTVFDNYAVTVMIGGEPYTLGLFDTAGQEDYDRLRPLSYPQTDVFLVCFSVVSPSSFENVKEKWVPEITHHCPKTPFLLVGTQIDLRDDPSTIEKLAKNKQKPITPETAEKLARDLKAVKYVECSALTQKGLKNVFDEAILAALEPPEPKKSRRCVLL

Row | Structure (SMILES) | outcome
1 | CC1(C)Cc2c(sc(NC(=S)NC(=O)c3cccc(N=[N+]=[N-])c3)c2C(=O)O)CO1 | inactive
2 | CC1(C)Cc2c(sc(NC(=S)NC(=O)c3ccc(N=[N+]=[N-])cc3)c2C(=O)O)CO1 | inactive
